# Measurements published in PubChem BioAssay (NCATS).
# Where “and” joins values, the source holds several entries; their conditions need not be identical. Identical values can stand only once. Results filed as inconclusive are left out. A number with no mark means an inactive call. Calls of active or inactive are those of the source. The call rests on the fitted dose curve; in most records, active means well fitted inhibition curve with a large enough effect; inconclusive means small, poorly fitted or top-dose-only effect; inactive means no such curve, though single readings can be large or run the other way.
# Assay: Primary qHTS for inhibitors of nuclear receptor binding SET domain protein 2 (NSD2) in an RCH-ACV wild type WT cells (2C) (AID 1645877); further: nearly all actives have a fitted effect of over 70% in size
# Conditions: RCH-ACV (leukaemia line) NSD2 WT (2C) viability, CellTiter-Glo, 72 h; series mostly up to 44.9 µM; activity change, negative = cell killing: at the top concentration
# On the % scale 0 is the no-effect control and ±100 the full control effect; potency means the concentration at half of the fitted maximal effect.
Structure (SMILES),"activity change, negative = cell killing",Potency
C=C[C@H]1[C@H](O[C@@H]2O[C@H](CO)[C@@H](O)[C@H](O)[C@H]2O)OC=C(C(=O)OC)[C@H]1C[C@@H]1c2cc(O)c(O)cc2CCN1C(C)=O,-19.3% [at 17.3 µM],
CC(=O)c1ccc2c(c1)C(O)C(C(C)(C)O)O2 (configuration not stated),-12.3%,
C[C@@H]1CC[C@]2(C(=O)O[C@@H]3O[C@H](CO)[C@@H](O)[C@H](O)[C@H]3O)CC[C@]3(C)C(=CCC4[C@@]5(C)C[C@@H](O)[C@H](O)[C@@](C)(C(=O)O[C@H]6[C@H](O)C[C@@]7(C)C(CC[C@]8(C)C7CC=C7[C@H]9[C@](C(=O)O[C@@H]%10O[C@H](CO)[C@@H](O)[C@H](O)[C@H]%10O)(CC[C@@H](C)[C@@]9(C)O)CC[C@]78C)[C@@]6(CO)C(=O)O)C5CC[C@]43C)[C@@H]2[C@]1(C)O (some centres not stated),0.118% [at 9.23 µM],
CCCC1(c2ccccc2)NC(=O)N(CC(=O)N(C)Cc2c(F)cccc2Cl)C1=O (configuration not stated),-39.4%,
CC1=CC2C(CC1OC1OC(CO)C(O)C(O)C1O)C(C)CC(=O)C2C(C)C (configuration not stated),-11%,
C/C=C/c1ccc2oc(-c3ccc(O)c(OC)c3)c(C)c2c1,,16.3 µM (active)
Cc1c(C(=O)N2CCOc3ccc(-c4ccc(N)nc4)cc3C2)ccc(S(C)(=O)=O)c1F,,1.83 µM (active) and 3.32 µM (active)
